# Article PMC7862700, “An all-to-all approach to the identification of sequence-specific readers for epigenetic DNA modifications on cytosine”
# Assays:
# Assay in all cases: DAPPL (digital affinity profiling via proximity ligation, sequencing); 10 mM Tris-HCl pH 7.5, 50 mM NaCl, 1 mM DTT, 4% glycerol, room temperature, 30 min; GST-TFs on glutathione beads, 16-mer random dsDNA library, 0.1% formaldehyde crosslink after washing; high values mean tight binding
# Conditions in all cases: protein: recombinant; tags: N-terminal GST; dsDNA, one strand shown
# FLI1 = target: T1, FLI1 (Homo sapiens, UniProt Q01543 1-452)
# T1 sequence: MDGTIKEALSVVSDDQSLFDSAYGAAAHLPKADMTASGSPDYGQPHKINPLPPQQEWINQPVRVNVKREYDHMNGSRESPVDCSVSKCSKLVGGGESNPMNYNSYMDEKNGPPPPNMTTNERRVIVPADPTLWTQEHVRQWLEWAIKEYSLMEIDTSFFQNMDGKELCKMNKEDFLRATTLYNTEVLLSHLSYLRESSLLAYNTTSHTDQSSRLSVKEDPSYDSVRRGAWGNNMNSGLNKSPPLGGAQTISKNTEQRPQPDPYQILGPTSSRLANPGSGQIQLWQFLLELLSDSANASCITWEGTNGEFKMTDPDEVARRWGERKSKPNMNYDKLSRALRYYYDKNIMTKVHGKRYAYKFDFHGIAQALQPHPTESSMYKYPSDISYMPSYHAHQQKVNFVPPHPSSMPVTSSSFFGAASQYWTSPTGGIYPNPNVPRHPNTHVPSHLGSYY
# Summary of the method: (§1)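 Human transcription factors carrying a GST fusion were produced in yeast, bound to glutathione beads, tagged with DNA barcodes and pooled together with a tag-only sample. Each pool was held with 200 nmole of a random double-stranded 16-mer DNA library in Tris/NaCl/DTT/glycerol buffer for 30 min at room temperature, then washed, crosslinked in 0.1% formaldehyde, proximity-ligated with BsaI/T4 ligase (1 h, 37 °C), PCR-amplified and sequenced on an Illumina NextSeq500. Binding signal is the read frequency of each hexamer for a given factor divided by its frequency in the tag-only sample.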
# ELK1 = target: T2, ELK1 (Homo sapiens, UniProt P19419 1-428)
# T2 sequence: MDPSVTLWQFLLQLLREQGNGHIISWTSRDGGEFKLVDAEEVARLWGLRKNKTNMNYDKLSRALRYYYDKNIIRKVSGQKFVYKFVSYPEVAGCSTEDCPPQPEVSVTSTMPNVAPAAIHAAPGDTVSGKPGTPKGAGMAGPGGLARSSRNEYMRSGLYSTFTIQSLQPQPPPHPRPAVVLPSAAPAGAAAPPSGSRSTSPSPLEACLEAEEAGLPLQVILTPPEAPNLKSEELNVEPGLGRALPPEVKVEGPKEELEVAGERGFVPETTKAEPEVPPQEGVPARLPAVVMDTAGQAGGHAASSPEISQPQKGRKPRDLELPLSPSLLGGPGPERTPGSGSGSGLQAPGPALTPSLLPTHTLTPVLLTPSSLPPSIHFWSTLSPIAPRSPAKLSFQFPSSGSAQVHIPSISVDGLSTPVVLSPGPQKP
# Summary of the method: as §1
# GABPA = target: T3, GABPA (Homo sapiens, UniProt Q06546 1-454)
# T3 sequence: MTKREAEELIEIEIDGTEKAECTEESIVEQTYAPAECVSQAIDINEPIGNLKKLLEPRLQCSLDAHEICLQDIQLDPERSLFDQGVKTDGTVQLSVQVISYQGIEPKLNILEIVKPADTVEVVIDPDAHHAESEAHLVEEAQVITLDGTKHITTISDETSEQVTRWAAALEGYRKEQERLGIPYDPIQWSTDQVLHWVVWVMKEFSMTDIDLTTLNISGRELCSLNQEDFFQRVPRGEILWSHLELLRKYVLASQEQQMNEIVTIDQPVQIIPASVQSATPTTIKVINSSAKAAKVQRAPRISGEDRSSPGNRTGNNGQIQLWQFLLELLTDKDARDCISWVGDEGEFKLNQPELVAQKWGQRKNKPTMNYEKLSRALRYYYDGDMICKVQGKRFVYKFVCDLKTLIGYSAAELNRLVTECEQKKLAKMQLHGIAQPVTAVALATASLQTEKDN
# Summary of the method: as §1
# ERG = target: T4, ERG (Homo sapiens, UniProt P11308 1-479)
# T4 sequence: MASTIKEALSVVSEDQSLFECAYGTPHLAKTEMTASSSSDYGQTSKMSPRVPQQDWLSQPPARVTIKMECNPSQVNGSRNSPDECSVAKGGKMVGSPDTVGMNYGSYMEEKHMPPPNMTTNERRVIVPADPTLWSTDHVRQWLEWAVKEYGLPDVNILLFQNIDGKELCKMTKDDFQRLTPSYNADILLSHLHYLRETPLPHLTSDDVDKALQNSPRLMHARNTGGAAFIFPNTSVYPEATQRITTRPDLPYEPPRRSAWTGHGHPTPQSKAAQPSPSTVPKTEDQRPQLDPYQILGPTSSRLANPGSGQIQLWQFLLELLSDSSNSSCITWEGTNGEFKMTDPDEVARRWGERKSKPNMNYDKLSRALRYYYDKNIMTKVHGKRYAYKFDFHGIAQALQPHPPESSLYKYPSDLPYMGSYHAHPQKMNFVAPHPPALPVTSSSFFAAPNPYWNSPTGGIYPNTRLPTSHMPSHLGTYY
# Summary of the method: as §1
# ELF1 = ELF1 (Homo sapiens, UniProt P32519 1-619)
# ELF1, sequence (P32519 whole entry): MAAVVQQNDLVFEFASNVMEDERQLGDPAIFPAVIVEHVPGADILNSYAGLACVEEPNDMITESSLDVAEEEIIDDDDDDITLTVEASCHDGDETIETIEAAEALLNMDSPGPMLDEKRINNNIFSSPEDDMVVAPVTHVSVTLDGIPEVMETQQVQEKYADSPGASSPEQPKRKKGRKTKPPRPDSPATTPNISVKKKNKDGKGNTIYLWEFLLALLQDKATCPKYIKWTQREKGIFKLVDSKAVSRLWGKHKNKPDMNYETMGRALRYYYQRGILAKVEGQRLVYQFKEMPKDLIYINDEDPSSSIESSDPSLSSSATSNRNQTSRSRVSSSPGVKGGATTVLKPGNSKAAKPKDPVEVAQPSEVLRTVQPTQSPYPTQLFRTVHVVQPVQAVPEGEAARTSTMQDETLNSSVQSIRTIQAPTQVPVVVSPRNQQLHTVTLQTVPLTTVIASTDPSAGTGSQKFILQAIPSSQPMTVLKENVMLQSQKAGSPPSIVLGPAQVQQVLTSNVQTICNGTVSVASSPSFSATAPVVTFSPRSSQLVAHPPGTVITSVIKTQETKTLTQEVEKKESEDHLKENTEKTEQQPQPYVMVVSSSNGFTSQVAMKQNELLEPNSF
# Summary of the method: as §1
# EHF = target: T5, EHF (Homo sapiens, UniProt Q9NZC4 1-300)
# T5 sequence: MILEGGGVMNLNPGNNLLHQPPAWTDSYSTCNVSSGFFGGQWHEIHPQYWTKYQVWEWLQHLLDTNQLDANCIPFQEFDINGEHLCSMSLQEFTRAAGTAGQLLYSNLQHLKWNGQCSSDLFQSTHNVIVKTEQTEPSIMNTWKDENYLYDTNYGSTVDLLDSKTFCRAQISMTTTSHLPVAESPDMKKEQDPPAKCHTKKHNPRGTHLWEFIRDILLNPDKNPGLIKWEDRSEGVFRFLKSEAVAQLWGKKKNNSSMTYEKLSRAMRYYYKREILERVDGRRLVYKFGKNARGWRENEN
# Summary of the method: as §1
# SPI1 = SPI1 (Homo sapiens, UniProt P17947 1-270)
# Summary of the method: as §1
# SPIB = SPIB (Homo sapiens, UniProt Q01892 1-262)
# SPIB, sequence (Q01892 whole entry): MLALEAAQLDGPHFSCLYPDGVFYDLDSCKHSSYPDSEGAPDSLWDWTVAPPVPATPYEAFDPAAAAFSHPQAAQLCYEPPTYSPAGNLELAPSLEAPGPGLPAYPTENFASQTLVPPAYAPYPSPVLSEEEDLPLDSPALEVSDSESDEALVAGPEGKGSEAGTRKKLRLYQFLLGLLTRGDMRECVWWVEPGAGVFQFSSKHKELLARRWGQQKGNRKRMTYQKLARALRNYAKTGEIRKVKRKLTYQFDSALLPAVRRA
# Summary of the method: as §1
# ELK3 = target: T6, ELK3 (Homo sapiens, UniProt P41970 1-407)
# T6 sequence: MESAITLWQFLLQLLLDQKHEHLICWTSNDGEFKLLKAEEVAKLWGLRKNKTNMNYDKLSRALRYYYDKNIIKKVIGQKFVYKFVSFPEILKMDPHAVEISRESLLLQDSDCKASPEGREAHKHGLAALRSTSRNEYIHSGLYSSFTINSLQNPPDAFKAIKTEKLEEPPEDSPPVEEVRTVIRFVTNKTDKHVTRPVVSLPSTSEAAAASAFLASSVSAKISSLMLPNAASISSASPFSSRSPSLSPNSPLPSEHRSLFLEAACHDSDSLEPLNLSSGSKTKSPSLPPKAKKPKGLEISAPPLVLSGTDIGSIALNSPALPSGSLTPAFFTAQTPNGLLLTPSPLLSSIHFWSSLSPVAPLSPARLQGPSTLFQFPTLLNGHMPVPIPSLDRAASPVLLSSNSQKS
# Summary of the method: as §1
Sequence,binding signal (FLI1),binding signal (ELK1),binding signal (GABPA),binding signal (ERG),binding signal (ELF1),binding signal (EHF),binding signal (SPI1),binding signal (SPIB),binding signal (ELK3)
CTACTT,"1.85 fold enrichment (6-mer frequency, TF over GST control)","1.77 fold enrichment (6-mer frequency, TF over GST control)","1.72 fold enrichment (6-mer frequency, TF over GST control)","1.96 fold enrichment (6-mer frequency, TF over GST control)","1.85 fold enrichment (6-mer frequency, TF over GST control)","1.92 fold enrichment (6-mer frequency, TF over GST control)","2.05 fold enrichment (6-mer frequency, TF over GST control)","1.96 fold enrichment (6-mer frequency, TF over GST control)","1.88 fold enrichment (6-mer frequency, TF over GST control)"
GTTCTG,"1.14 fold enrichment (6-mer frequency, TF over GST control)","1.21 fold enrichment (6-mer frequency, TF over GST control)","1.16 fold enrichment (6-mer frequency, TF over GST control)","1.16 fold enrichment (6-mer frequency, TF over GST control)","1.08 fold enrichment (6-mer frequency, TF over GST control)","1.16 fold enrichment (6-mer frequency, TF over GST control)","1.17 fold enrichment (6-mer frequency, TF over GST control)","1.16 fold enrichment (6-mer frequency, TF over GST control)","1.18 fold enrichment (6-mer frequency, TF over GST control)"
AATTCC,"1.95 fold enrichment (6-mer frequency, TF over GST control)","1.93 fold enrichment (6-mer frequency, TF over GST control)","1.81 fold enrichment (6-mer frequency, TF over GST control)","1.96 fold enrichment (6-mer frequency, TF over GST control)","1.86 fold enrichment (6-mer frequency, TF over GST control)","2.05 fold enrichment (6-mer frequency, TF over GST control)","1.89 fold enrichment (6-mer frequency, TF over GST control)","2.02 fold enrichment (6-mer frequency, TF over GST control)","1.94 fold enrichment (6-mer frequency, TF over GST control)"
GGACCT,"1.42 fold enrichment (6-mer frequency, TF over GST control)","1.37 fold enrichment (6-mer frequency, TF over GST control)","1.41 fold enrichment (6-mer frequency, TF over GST control)","1.33 fold enrichment (6-mer frequency, TF over GST control)","1.35 fold enrichment (6-mer frequency, TF over GST control)","1.35 fold enrichment (6-mer frequency, TF over GST control)","1.28 fold enrichment (6-mer frequency, TF over GST control)","1.33 fold enrichment (6-mer frequency, TF over GST control)","1.37 fold enrichment (6-mer frequency, TF over GST control)"
